Test results as given in publication PMC4336329 (PLoS ONE, 2015).
In all, about 310,000 compounds went through this assay and about 14,000 (4.5%) showed an effect of 50% or more. Effects have a minus sign here. What follows is part of a selection rich in strong results, with near analogues and random picks from the rest.
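Note: peak tail current of the secondary pulse compared with the same well before compound.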

What follows are molecules tested against human ether-à-go-go-related gene (hERG) potassium channel (human, UniProt Q12809) (assay: primary screen, population patch clamp on CHO cells stably expressing hERG; higher = less effect of the substance).
human ether-à-go-go-related gene (hERG) potassium channel, sequence (Q12809 whole entry, looked up): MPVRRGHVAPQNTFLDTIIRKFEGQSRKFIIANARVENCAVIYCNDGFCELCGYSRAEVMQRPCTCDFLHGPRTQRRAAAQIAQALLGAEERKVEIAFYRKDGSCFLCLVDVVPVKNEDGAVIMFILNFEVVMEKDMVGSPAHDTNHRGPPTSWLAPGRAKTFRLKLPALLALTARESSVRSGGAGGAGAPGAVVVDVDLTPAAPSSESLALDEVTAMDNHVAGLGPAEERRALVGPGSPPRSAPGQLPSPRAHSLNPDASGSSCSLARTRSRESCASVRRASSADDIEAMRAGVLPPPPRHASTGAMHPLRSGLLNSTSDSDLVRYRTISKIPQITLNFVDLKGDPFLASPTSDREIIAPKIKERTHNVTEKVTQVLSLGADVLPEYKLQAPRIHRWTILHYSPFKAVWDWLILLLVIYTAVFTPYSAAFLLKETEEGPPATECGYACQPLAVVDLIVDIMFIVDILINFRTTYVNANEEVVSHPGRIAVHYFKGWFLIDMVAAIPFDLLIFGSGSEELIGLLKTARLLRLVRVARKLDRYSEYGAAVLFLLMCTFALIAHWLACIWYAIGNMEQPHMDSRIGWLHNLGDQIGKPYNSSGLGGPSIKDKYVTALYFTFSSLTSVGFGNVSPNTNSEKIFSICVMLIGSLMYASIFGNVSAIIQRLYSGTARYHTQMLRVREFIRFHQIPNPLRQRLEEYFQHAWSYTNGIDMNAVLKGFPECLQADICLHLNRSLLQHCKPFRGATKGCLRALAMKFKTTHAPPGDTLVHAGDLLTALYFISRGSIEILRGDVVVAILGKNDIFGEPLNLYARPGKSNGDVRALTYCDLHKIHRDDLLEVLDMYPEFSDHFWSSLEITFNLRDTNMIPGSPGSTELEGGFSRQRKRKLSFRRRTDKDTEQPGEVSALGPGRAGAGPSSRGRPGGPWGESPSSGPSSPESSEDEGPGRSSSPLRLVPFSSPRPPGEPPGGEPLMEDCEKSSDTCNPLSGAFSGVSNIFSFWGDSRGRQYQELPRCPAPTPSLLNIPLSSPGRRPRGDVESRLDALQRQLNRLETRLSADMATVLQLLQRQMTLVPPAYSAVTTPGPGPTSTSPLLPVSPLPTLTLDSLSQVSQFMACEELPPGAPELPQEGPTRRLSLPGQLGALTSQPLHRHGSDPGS
In the case of `COc1ccc(-c2c(C(C)=O)c(C)nc3sc4c(=N)n(N)cnc4c23)cc1`, the “hERG current change (%, negative = inhibition) at 10uM” value is reported as 3.48%.
`CCOc1ccccc1NC(=O)Cn1c(-c2ccc(Cl)cc2)noc1=O` was tested, and the “hERG current change (%, negative = inhibition) at 10uM” value was -2.01%.
In the case of `CN(C)CCCN1c2ccccc2Sc2ccccc21.Cl`, the “hERG current change (%, negative = inhibition) at 10uM” value is reported as -28.1%.
With `O=C(c1cnn2ccccc12)N1CCN(C2CCCCC2)CC1` the “hERG current change (%, negative = inhibition) at 10uM” value was -9.39%.
`Cc1cccc(N2CCN(c3cc(C)nc4nnnn34)CC2C)c1` (stereo not shown) was tested, and the “hERG current change (%, negative = inhibition) at 10uM” value was -53.1%.
In the case of `Nc1ncc(Br)cc1S(=O)(=O)NCCC(=O)N1CCN(c2ncccn2)CC1`, the “hERG current change (%, negative = inhibition) at 10uM” value is reported as -25.6%.
With `O=C(c1nnc(Cc2ccc(Cl)cc2)o1)N1CCOCC1` the “hERG current change (%, negative = inhibition) at 10uM” value was 10.7%.
`CCOc1ccc(NC(=O)CSc2cn[nH]n2)cc1` was tested, and the “hERG current change (%, negative = inhibition) at 10uM” value was 3.89%.
For `N#Cc1ncc(-c2ccc3c(c2)OCCOCCOCCOCCOCCO3)nc1C#N`, the “hERG current change (%, negative = inhibition) at 10uM” value was -75.3%.
`CCOC(=O)Cc1csc(NC(=S)NC(=O)c2ccc([N+](=O)[O-])cc2)n1` was tested, and the “hERG current change (%, negative = inhibition) at 10uM” value was 13.8%.
For `CN(C)Cc1c(O)ccc2occ(C(=O)c3ccccc3)c12`, the “hERG current change (%, negative = inhibition) at 10uM” value was -52.8%.
For `CCOC(=O)N1CCC(NC(=O)CC2C(=O)NCCN2Cc2ccccc2)CC1` (stereo not shown), the “hERG current change (%, negative = inhibition) at 10uM” value was -1.48%.
In the case of `COc1ccc(/C=C/CN2CCC(Oc3ccc(C(=O)N4CCCCC4)cc3)CC2)cc1`, the “hERG current change (%, negative = inhibition) at 10uM” value is reported as -53.6%.
With `COc1ccc(N2CCC(CNC(=S)Nc3c(C)cccc3C)C2)cc1` (stereo not shown) the “hERG current change (%, negative = inhibition) at 10uM” value was -4.72%.
`CN1CCN(c2ccc(Cl)cc2NC(=O)/C=C/c2ccc(F)cc2)CC1` was tested, and the “hERG current change (%, negative = inhibition) at 10uM” value was -75.6%.
For `CCOC(=O)C1=C(c2cccc(Oc3ccccc3)c2)NC(=S)NC1C` (stereo not shown), the “hERG current change (%, negative = inhibition) at 10uM” value was -15.8%.
For `COc1cc(CN2CCN(C(=O)Cc3ccccc3)CC2)cc(OC)c1OC.O=C(O)C(=O)O`, the “hERG current change (%, negative = inhibition) at 10uM” value was -0.522%.
For `Cc1sc2ncnc(N3CCC(C(=O)NNC(=O)c4ccc(F)cc4)CC3)c2c1C`, the “hERG current change (%, negative = inhibition) at 10uM” value was -21.9%.
For `CCOC(=O)C1CCN(Cc2ccc(F)cc2F)CC1`, the “hERG current change (%, negative = inhibition) at 10uM” value was 6.65%.
`O=C(NC(=S)N(Cc1ccccc1)Cc1ccccc1)c1ccccc1F` was tested, and the “hERG current change (%, negative = inhibition) at 10uM” value was 18.5%.
For `Cc1cccc(C(=O)N2CCCC(CCC(=O)N3CCN(c4ccccn4)CC3)C2)c1C` (stereo not shown), the “hERG current change (%, negative = inhibition) at 10uM” value was -17.3%.
In the case of `c1cnc2ccc(C(c3nnnn3C3CCCCC3)N3CCN4CCCC4C3)cc2c1` (stereo not shown), the “hERG current change (%, negative = inhibition) at 10uM” value is reported as -109%.
For `Cc1ccccc1OCC(=O)NNC(=O)C1CCN(c2ncnc3sc(C)c(C)c23)CC1`, the “hERG current change (%, negative = inhibition) at 10uM” value was -19.3%.
With `O=C(c1cccc(Cl)c1)C1CCCN(Cc2ccc(N3CCNC3=O)cc2)C1` (stereo not shown) the “hERG current change (%, negative = inhibition) at 10uM” value was -43.7%.
For `O=C(NCCCN1CCOCC1)/C(=C/c1ccc(F)cc1)NC(=O)c1ccccc1`, the “hERG current change (%, negative = inhibition) at 10uM” value was -73.5%.
`COc1ccc(NC(=O)CCCn2c(=O)c3sccc3n(Cc3ccc(C)cc3)c2=O)cc1` was tested, and the “hERG current change (%, negative = inhibition) at 10uM” value was -5.72%.
For `Cc1ccc(S(=O)(=O)NC(=O)Nc2ccc(C)cn2)cc1`, the “hERG current change (%, negative = inhibition) at 10uM” value was 14.6%.
In the case of `CCn1c(=O)cc(SCC(=O)N2CCCCC2)c2ccccc21`, the “hERG current change (%, negative = inhibition) at 10uM” value is reported as -7.44%.
With `O=c1[nH]c(N2CCN(c3ccccc3)CC2)nc2c1CCCC2` the “hERG current change (%, negative = inhibition) at 10uM” value was 2.28%.
In the case of `CCc1cccc(NC(=O)C2CCCN2S(=O)(=O)c2ccc3c(c2)CC(C)N3C(C)=O)c1` (stereo not shown), the “hERG current change (%, negative = inhibition) at 10uM” value is reported as -71.2%.
In the case of `Cc1cc(C)c2nc(N(CCCN(C)C)C(=O)c3ccc4c(c3)CCCC4)sc2c1.Cl`, the “hERG current change (%, negative = inhibition) at 10uM” value is reported as -3.72%.
In the case of `CC(C(=O)N1c2ccc(F)cc2CCC1C)N1C(=O)c2ccccc2C1=O` (stereo not shown), the “hERG current change (%, negative = inhibition) at 10uM” value is reported as 2.72%.
In the case of `O=C1N(CC(=O)N2CCc3ccccc32)CCN1Cc1ccc(Cl)cc1`, the “hERG current change (%, negative = inhibition) at 10uM” value is reported as -11.8%.
In the case of `CC(=O)c1cc(CN2CCC(N3CCC(C(=O)N4CCCC4)CC3)CC2)cs1`, the “hERG current change (%, negative = inhibition) at 10uM” value is reported as -2.23%.
With `COc1ccccc1CN1CCCC(N2CCN(c3ccccc3OC)CC2)C1` (stereo not shown) the “hERG current change (%, negative = inhibition) at 10uM” value was -11.9%.
`COc1cc(CN2CCC(N3CCC(C(=O)N4CCCC4)CC3)CC2)cc2c1OCO2` was tested, and the “hERG current change (%, negative = inhibition) at 10uM” value was -17.6%.
In the case of `CCOC(=O)C1(S(=O)(=O)c2ccc(Cl)cc2)CCN(Cc2ccc(Cl)cc2)CC1`, the “hERG current change (%, negative = inhibition) at 10uM” value is reported as 14.7%.
In the case of `COc1ccc(/C=N/NC(=O)c2ccncc2)cc1CN1CCN(c2ccc(F)cc2)CC1`, the “hERG current change (%, negative = inhibition) at 10uM” value is reported as -77%.
`Cl.Cn1c(=N)n(CC(O)c2cccs2)c2ccccc21` (stereo not shown) was tested, and the “hERG current change (%, negative = inhibition) at 10uM” value was -39.9%.
For `O=C(COc1cccc(Cl)c1)NCc1ccccc1`, the “hERG current change (%, negative = inhibition) at 10uM” value was 18.9%.
`Cn1c(CNC(=O)c2ccccc2)nnc1SCC(=O)N1CCN(c2ccccc2)CC1` was tested, and the “hERG current change (%, negative = inhibition) at 10uM” value was 1.77%.
In the case of `CCOC(=O)N1CCN(CC(=O)Nc2cc(C)nn2-c2nc3ccccc3s2)CC1`, the “hERG current change (%, negative = inhibition) at 10uM” value is reported as -23.3%.
With `O=[N+]([O-])c1cccc(-c2ccc(SCc3cccnc3)nn2)c1` the “hERG current change (%, negative = inhibition) at 10uM” value was -55%.
For `COc1ccc(CCNCC(O)COc2cccc(Br)c2)cc1` (stereo not shown), the “hERG current change (%, negative = inhibition) at 10uM” value was -50%.
For `CC(=O)OC/C=C(\C)CCC=C(C)C`, the “hERG current change (%, negative = inhibition) at 10uM” value was -0.25%.
For `COc1cc2c(C(=O)N3CCN(C)CC3)c(C)n(C)c2cc1Br`, the “hERG current change (%, negative = inhibition) at 10uM” value was -9.17%.
With `Cc1nc(N2CCN(c3ccccn3)CC2)c2c(C)c(C(=O)Nc3ccc(Cl)cc3)sc2n1` the “hERG current change (%, negative = inhibition) at 10uM” value was -7.01%.
In the case of `CC12CCC(C(=O)Nc3cccc(Cl)c3Cl)([C@H](Br)C1=O)C2(C)C` (stereo partly shown), the “hERG current change (%, negative = inhibition) at 10uM” value is reported as -39.6%.
For `O=C(Nc1ccccc1)NC1CCCCNC1=O` (stereo not shown), the “hERG current change (%, negative = inhibition) at 10uM” value was 21.4%.
`O=C(CN1C(=O)NC(CCc2ccccc2)C1=O)NC1CC1` (stereo not shown) was tested, and the “hERG current change (%, negative = inhibition) at 10uM” value was 18.8%.
In the case of `COc1ccc(CN2CCN(C(=O)c3cccc4ccccc34)CC2)c(OC)c1OC.O=C(O)C(=O)O`, the “hERG current change (%, negative = inhibition) at 10uM” value is reported as 11.9%.
For `Cc1csc(SCC(=O)Nc2cccc3nsnc23)n1`, the “hERG current change (%, negative = inhibition) at 10uM” value was -14.8%.
In the case of `O=C(Cc1cccs1)Nc1nnc(COc2ccccc2)s1`, the “hERG current change (%, negative = inhibition) at 10uM” value is reported as 3.05%.
For `O=[N+]([O-])c1ccccc1S(=O)(=O)NCCc1ccncc1`, the “hERG current change (%, negative = inhibition) at 10uM” value was 14.9%.
With `COc1ccccc1/C=N/NC(=O)COCC(=O)N/N=C/c1ccccc1OC` the “hERG current change (%, negative = inhibition) at 10uM” value was 3.56%.
